# Source: PubChem
# PABP FP inh: PABP-poly(A) binding inhibition; P11940; PABP-poly(A) RNA binding, fluorescence polarization; inhibition, % at 35 µM; hit rate 1% among 290,000;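 note: calls also rest on retests at 20 µM and on dose response follow-up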
# Efflux pump inh: antifungal efflux pump inhibition, Nile Red retention; S. cerevisiae Candida pump triplex; inhibition, % at 10 µM; hit rate 0.44% among 330,000;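 active = plate passing quality check with inhibition over a set limit, or well fluorescence over plate mean plus 4 SD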;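 note: Nile Red retained in pooled yeast measured as flow cytometry median fluorescence; 0% = buffer negative control and 100% = Enniatin B positive control; higher means more Nile Red kept so more efflux inhibition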
# ALR inh: inhibitors of human sulfhydryl oxidase ALR; inhibition, % (no concentration beside the values); hit rate 3.8% among 290,000; AID 485317; purified ALR, DTT oxidation, H2O2 HRP-luminol luminescence; P55789;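 active = mean replicate inhibition above about 79%, with every replicate also reaching it, limit read from the data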
# UBC9 SUMO inh: blocks human SUMOylation mediated by UBC9 | P63279 | HTRF SUMOylation assay, SAE1/SAE2 + UBC9, in vitro | inhibition, % at 35 µM | hit rate 0.36% among 290,000 | AID 2006; in the data active = inhibition above about 50%, passing the limit was not always enough
# Target sequence (P63279 whole entry, looked up): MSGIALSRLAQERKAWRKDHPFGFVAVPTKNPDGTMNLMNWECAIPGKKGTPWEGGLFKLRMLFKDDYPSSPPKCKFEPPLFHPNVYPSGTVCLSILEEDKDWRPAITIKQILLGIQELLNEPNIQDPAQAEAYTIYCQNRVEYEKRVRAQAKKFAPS
# eIF4H FP inh: inhibitors of RNA binding by human eIF4H; Q15056; eIF4H fluorescence polarization binding assay; inhibition, % at 35 µM; hit rate 0.94% among 290,000;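 note: calls also rest on retests at 20 µM and on dose response follow-up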
# MLLE-PAM2 inh: blocks PAM2 peptide binding to the PABP1 MLLE domain | inhibition, % at 20 µM | GST-MLLE / FITC-PAM2 fluorescence polarization | AID 588489 | hit rate 0.36% among 360,000 | P11940; in the data active = inhibition above about 35%, passing the limit was not always enough;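 note: plate controls were DMSO wells with GST-MLLE for no effect and wells lacking GST-MLLE protein for full effect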
# * hit, by the source's call; u = inconclusive; x = not tested or not shown; + = active, no number. Compounds with a hit are over-represented: about 4.7% of the library has one in this group of screens. Unless noted, the rule behind the calls is not given here.
SMILES,PABP FP inh,Efflux pump inh,ALR inh,UBC9 SUMO inh,eIF4H FP inh,MLLE-PAM2 inh
CCN1C/C(=C/c2ccc(OC)c(O)c2)C(=O)/C(=C/c2ccc(OC)c(O)c2)C1,-21.6,0.0,97.8*,-9.9,-7.2,8.7
CN1CCN(S(=O)(=O)c2ccc3c(c2)oc(=O)n3C)CC1,u,2.6,x,3.4,u,5.9
CC1CCc2cc(F)ccc2N1S(=O)(=O)c1ccc(Cl)nc1 (stereo not given),1.5,0.4,26.1,-14.5,2.0,8.5
Cc1ccc(SCc2cc(=O)c3c(=O)n(-c4ccccc4)[nH]c3[nH]2)cc1,19.2*,0.0,93.7*,46.9,92.7,17.3
O=C(O)CCc1nnc(SCC(=O)Nc2cccc(C(F)(F)F)c2)[nH]c1=O,1.5,0.0,99.1*,10.9,-5.6,4.3
CCC(c1nnnn1CCOC)N(Cc1cc2cc(C)c(C)cc2[nH]c1=O)CC1CCCO1 (stereo not given),9.0,-0.2,99.1*,28.8,-3.2,4.8
Cc1cc([N+](=O)[O-])nn1CC(=O)N/N=C/c1ccccc1F,+,0.0,0.3,3.2,58.3*,-1.5
Cc1cccc(N=Cc2cc3c(cc2[N+](=O)[O-])OCO3)c1,21.3*,0.5,x,27.2,61.6*,-9.2
CCC1C(=O)C(C)(C)C(=O)OC1c1ccc([N+](=O)[O-])cc1 (stereo not given),85.3*,-0.1,-1.6,7.0,109.5*,7.4
O=c1c(-c2ccco2)[n+]([O-])c2ccccc2n1OCc1ccccc1F,30.8,0.0,97.1*,16.0,17.1,0.2
Cc1ccc(S(=O)(=O)N2C[C@H]3C(=O)C[C@@H](c4cccc(Cl)c4)N(S(=O)(=O)c4ccc(C)cc4)[C@H]3C[C@H]2c2ccc(Cl)cc2)cc1,x,x,x,x,x,9.6
CCn1c(C)c(C(C)=O)c(N2CCN(c3ccc(OC)cc3)CC2)nc1=S,33.3,0.0,x,25.5,83.4,-86.8
COc1ccc(C2c3[nH]c4ccccc4c3C[C@H]3C(=O)N(c4ccccc4C(=O)NCCN4CCOCC4)C(=O)N23)cc1 (stereo not given in full),-8.7,0.1,-5.5,2.6,-0.4,-11.3
O=C(O)c1cc(S(=O)(=O)Nc2ccc(N3CCCCC3)cc2)ccc1Cl,1.0,0.1,98.3*,-26.5,-8.0,0.4
COc1cc(C2(c3ccc(O)c(OC)c3)C(=O)N(C)c3ccc(C)cc32)ccc1O,x,0.0,67.3,x,x,15.4
CCCNC(=O)c1cc(C2CCCCN2C(=O)OCC(C)C)on1 (stereo not given),x,x,x,x,x,-4.9
Cc1nn(C)cc1S(=O)(=O)NCc1ccccc1Cl,-2.5,-0.2,-2.8,-7.0,-8.9,2.8
Cc1nc(N)sc1N=Nc1ccc(F)cc1,3.6,0.5,98.3*,-3.2,4.8,-10.9
O=C(Oc1ccc(-c2csnn2)cc1)c1cccs1,-10.0,0.1,-7.0,4.0,2.0,2.1
Cn1cccc1C(=O)OCC(=O)N1CCN(c2ccccc2)CC1,x,-0.2,97.9*,x,x,-40.2
COc1cc(/C=N/N2CCN(c3ccccc3OC)CC2)ccc1O,-12.9,-0.1,98.9*,6.1,-5.6,23.1
C=CCC(C(=O)Oc1c(C(C)(C)C)cc(C)cc1C(C)(C)C)c1ccccc1 (stereo not given),x,0.1,-6.6,x,x,3.1
O=C(CCCCCN1C(=O)[C@@H]2Cc3ccccc3CN2C1=O)Nc1ccccc1Cl,-4.6,0.2,-19.6,-0.1,-6.1,-9.5
COc1cccc(/C=N/NC(=O)CC2C(=O)NN=C2C)c1O (stereo not given),1.0,0.1,97.0*,13.0,0.2,-18.5
Cc1cnc(=O)[nH]c1SCC(=O)Nc1nccs1,x,0.1,97.3*,x,x,13.9
SMILES,PABP FP inh,Efflux pump inh,ALR inh,UBC9 SUMO inh,eIF4H FP inh,MLLE-PAM2 inh
C=CCN1C(=O)/C(=c2\sc3nc(=O)c(Cc4ccccc4Cl)nn3c2=O)c2ccccc21,6.1,0.0,95.6*,8.6,-12.0,15.3
Cc1ccccc1Nc1c(-c2ccncc2)nc2ccc(Br)cn12,-6.2,0.0,98.4*,-2.7,7.1,-1.1
Cc1ccc2nc(-c3ccccn3)c(Nc3ccccc3C)n2c1,17.9,-0.2,98.5*,-20.9,-0.5,14.3
Cc1ccn2c(Nc3ccc4c(c3)OCO4)c(-c3ccc(O)cc3)nc2c1,1.8,0.2,84.8*,4.3,-8.8,-11.1
CCCSc1cc(NCCOC(=O)CCC)c([N+](=O)[O-])c2nonc12,1.2,0.2,97.0*,43.7,-8.2,-5.9
O=C(NCCc1ccccc1)c1c(O)c2cccc3c2n(c1=O)CC3,2.1,0.1,-10.4,18.7,-3.6,-1.8
